Results filed as inconclusive are left out. Active and inactive are the calls of the source. The calls were made as follows, unless noted: active = hit-call score of the fitted dose curve at least 0.9, where 1 is the maximum; inconclusive = response in the unintended direction; inactive = score below 0.9.
Legend:
DIO1 (gene 1733) = assay: CCTE_GLTED_hDIO1: CCTE's human Deiodinase 1 (DIO1) Inhibition Assay, Great Lakes Toxicology and Ecology Division (GLTED) Lab (AID 2283987);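 also: isolated human DIO1 enzyme in a cell-free setup rather than cells; enzyme activity read as free iodide liberated from substrate via Sandell-Kolthoff colorimetry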
Outline: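 Cell-free human DIO1 enzyme was incubated with test chemical for 3 h, and iodide released from substrate was measured by Sandell-Kolthoff absorbance. Loss of signal versus DMSO baseline indicated inhibition; plates were run in triplicate.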

[1] = molecular target: Nucleoli Translocation, AR (gene 367) (UniProt P10275); assay: UPITT_HCI_U2OS_AR_TIF2_Nucleoli_Antagonist: University of Pittsburgh U2OS Androgen Receptor-Transcriptional Intermediary Factor 2 (AR-TIF2) Antagonism High Content Imaging Assay for Nucleoli Translocation (AID 2283997)
Sequence of Nucleoli Translocation, AR (gene 367) (P10275 whole entry, looked up, the tested form may be a part): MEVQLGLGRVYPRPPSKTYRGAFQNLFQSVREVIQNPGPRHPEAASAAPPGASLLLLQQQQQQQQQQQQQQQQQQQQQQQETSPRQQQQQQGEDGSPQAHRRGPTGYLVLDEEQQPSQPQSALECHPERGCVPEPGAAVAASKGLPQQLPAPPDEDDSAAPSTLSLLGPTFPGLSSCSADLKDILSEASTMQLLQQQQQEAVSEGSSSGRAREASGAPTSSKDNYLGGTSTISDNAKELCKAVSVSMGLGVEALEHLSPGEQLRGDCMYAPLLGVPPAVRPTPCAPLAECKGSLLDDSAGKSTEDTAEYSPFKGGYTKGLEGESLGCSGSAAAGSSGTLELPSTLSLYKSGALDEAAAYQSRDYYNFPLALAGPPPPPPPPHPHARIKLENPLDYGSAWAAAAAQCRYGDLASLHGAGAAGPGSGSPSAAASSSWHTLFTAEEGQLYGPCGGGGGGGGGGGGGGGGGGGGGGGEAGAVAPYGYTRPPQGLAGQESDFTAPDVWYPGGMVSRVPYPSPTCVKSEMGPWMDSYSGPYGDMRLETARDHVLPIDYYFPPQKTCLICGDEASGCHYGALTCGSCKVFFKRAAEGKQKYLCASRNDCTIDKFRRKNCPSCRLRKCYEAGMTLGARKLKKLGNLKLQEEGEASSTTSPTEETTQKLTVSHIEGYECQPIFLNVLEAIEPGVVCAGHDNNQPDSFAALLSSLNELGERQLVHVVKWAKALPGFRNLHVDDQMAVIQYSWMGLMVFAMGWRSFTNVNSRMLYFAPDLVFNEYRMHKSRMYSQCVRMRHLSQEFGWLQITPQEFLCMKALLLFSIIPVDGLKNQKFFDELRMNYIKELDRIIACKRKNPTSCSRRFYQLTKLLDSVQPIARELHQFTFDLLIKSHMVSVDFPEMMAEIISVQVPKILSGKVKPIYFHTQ
Outline: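 U2OS cells expressing RFP-tagged human AR and GFP-tagged TIF2 were imaged by high-content fluorescence microscopy for red AR signal in the nucleolar region. Compounds were screened at 20 uM final (0.2% DMSO), with activity fitted relative to DHT as baseline.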

[2] = molecular target: Nucleoli Translocation, AR (gene 367) (UniProt P10275); assay: UPITT_HCI_U2OS_AR_TIF2_Nucleoli_Agonist: University of Pittsburgh U2OS Androgen Receptor-Transcriptional Intermediary Factor 2 (AR-TIF2) Agonism High Content Imaging Assay for Nucleoli Translocation (AID 2283998)
Outline: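 Cells express human AR fused to red fluorescent protein and TIF2 fused to GFP. Red fluorescence in the nucleolar region was quantified by high-content imaging and fitted as gain-of-signal against a DMSO baseline. Compounds were tested at 0.195 to 50 uM final (0.5% DMSO).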

[3] = molecular target: Ratio of Nucleoli Translocation and Cytoplasm, AR (gene 367) (UniProt P10275); assay: UPITT_HCI_U2OS_AR_TIF2_Nucleoli_Cytoplasm_Ratio_Antagonist: University of Pittsburgh U2OS Androgen Receptor-Transcriptional Intermediary Factor 2 (AR-TIF2) Antagonism High Content Imaging Assay for Ratio of Nucleoli Translocation and Cytoplasm (AID 2283999);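 also: antagonists lower the DHT-driven ratio of nucleolar to cytoplasmic red signal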
Sequence of Ratio of Nucleoli Translocation and Cytoplasm, AR (gene 367) (P10275 whole entry, looked up): as the sequence (P10275 whole entry, looked up, the tested form may be a part) above
Outline: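 High-content imaging quantifies the red nucleolar:cytoplasmic fluorescence ratio in U2OS cells with AR-RFP and TIF2-GFP. Final concentrations are 20 uM (screen) or 0.195–50 uM (dose response), analysed against DHT as baseline.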

[4] = TOX21_TRB_BLA_Antagonist_Followup_viability: Viability Assessment in the Tox21 Thyroid Hormone Receptor beta Antagonism Beta-lactamase (BLA) Follow-Up Assay (AID 2283961)
Outline: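 HEK293T cells stably expressing GAL4-DBD/human TRβ-LBD with UAS-bla reporter, 3,000 cells/well in phenol red-free DMEM, 2% charcoal-stripped FBS. Compounds at 11 concentrations in triplicate, 18 h at 37C/5% CO2; viability by CellTiter-Glo luminescence after 30 min at room temperature.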

THRB (gene 7068) = THRB (gene 7068) (UniProt P10828); assay: TOX21_TRB_COA_Antagonist_Followup_ratio: Tox21 Thyroid Hormone Receptor beta Antagonism through Coactivator Recruitment Follow-Up Assay, Ratio (AID 2283967)
Sequence of THRB (gene 7068) (P10828 whole entry, looked up, the tested form may be a part): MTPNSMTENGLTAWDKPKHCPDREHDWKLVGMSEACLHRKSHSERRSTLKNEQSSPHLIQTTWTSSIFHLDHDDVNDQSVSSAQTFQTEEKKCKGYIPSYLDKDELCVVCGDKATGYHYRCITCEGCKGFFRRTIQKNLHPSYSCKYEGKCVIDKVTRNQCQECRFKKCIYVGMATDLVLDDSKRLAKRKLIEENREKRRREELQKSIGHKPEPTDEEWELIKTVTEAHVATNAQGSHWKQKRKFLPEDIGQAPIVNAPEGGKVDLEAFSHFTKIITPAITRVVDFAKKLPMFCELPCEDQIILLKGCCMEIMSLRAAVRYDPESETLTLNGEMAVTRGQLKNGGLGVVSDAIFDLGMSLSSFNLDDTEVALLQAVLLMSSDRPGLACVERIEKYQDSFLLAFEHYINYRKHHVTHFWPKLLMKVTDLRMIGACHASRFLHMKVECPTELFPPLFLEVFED
Outline: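 Cell-free TR-FRET coactivator recruitment with GST-tagged TRβ LBD (5.0 nM) and fluorescein-labeled SRC-2 peptide (200 nM) detected by terbium anti-GST antibody (2 nM). The 520:495 nm emission ratio was normalized to DMSO (0%) and T3 (100%).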

[5] = molecular target: Retinoic acid receptor RXR-alpha (Homo sapiens) (UniProt P19793); assay: TOX21_TR_RXR_BLA_Antagonist_Followup_ratio: Tox21 Thyroid Hormone Receptor beta Retinoid X Receptor alpha (RXRa) Antagonism Beta-lactamase (BLA) Follow-Up Assay, Ratio (AID 2283972)
Sequence of Retinoic acid receptor RXR-alpha (Homo sapiens) (P19793 whole entry, looked up): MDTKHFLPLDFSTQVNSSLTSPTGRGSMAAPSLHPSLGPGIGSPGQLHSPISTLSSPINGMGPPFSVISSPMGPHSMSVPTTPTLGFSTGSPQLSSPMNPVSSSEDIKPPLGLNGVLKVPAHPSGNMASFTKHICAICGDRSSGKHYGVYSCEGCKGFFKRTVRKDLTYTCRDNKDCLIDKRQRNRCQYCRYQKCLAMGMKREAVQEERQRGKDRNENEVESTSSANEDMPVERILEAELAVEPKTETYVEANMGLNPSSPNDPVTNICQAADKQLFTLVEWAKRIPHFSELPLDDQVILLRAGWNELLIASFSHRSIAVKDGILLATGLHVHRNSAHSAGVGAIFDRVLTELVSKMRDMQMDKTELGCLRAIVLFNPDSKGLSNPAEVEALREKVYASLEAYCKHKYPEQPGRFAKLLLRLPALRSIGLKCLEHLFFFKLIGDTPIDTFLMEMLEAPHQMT
Outline: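 RXRa-UAS-bla HEK293T cells in phenol red-free DMEM with 2% charcoal-stripped FBS; compounds at 11 concentrations in triplicate, 16 h at 37C. LiveBLAzer FRET-B/CCF4-AM substrate 2 h at room temperature; read as 460:530 nm ratio versus DMSO.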

[6] = TOX21_TR_RXR_BLA_Antagonist_Followup_viability: Viability Assessment in the Tox21 Thyroid Hormone Receptor beta Retinoid X Receptor alpha (RXRa) Antagonism Beta-lactamase (BLA) Follow-Up Assay (AID 2283979)
Outline: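 RXRa-UAS-bla HEK293T cells seeded 2,500/well in phenol red-free DMEM with 2% charcoal-stripped FBS, attached 5 h, then exposed to compounds at 11 concentrations in triplicate for 16 h at 37C/5% CO2. Viability read by CellTiter-Glo ATP luminescence; bidirectional fit versus DMSO.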

[7] = CCTE_Harrill_HTTr_Viability_DMEM_6hr: (Pilot) CCTE's 6-hour Cell Viability Assessment for the High-Throughput Transcriptomics (HTTr) Platform, in MCF-7 cells cultured in DMEM + 10% fetal bovine serum, Harrill Lab (AID 2283973; active = hit-call score of the fitted dose curve at least 0.9, where 1 is the maximum; inactive = score below 0.9)
Outline: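 MCF-7 cells in DMEM + 10% FBS, eight-point dilution series, 6 h exposure. Membrane integrity by propidium iodide exclusion with high-content imaging; bidirectional fit versus DMSO.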

[8] = CCTE_Harrill_HTTr_Viability_DMEM_12hr: (Pilot) CCTE's 12-hour Cell Viability Assessment for the High-Throughput Transcriptomics (HTTr) Platform, in MCF-7 cells cultured in DMEM + 10% fetal bovine serum, Harrill Lab (AID 2283974; active = hit-call score of the fitted dose curve at least 0.9, where 1 is the maximum; inactive = score below 0.9)
Outline: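 MCF-7 cells in DMEM + 10% FBS exposed 12 h to an eight-point dilution series; membrane integrity scored by propidium iodide exclusion with high-content imaging, bidirectional fitting versus DMSO.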

[9] = CCTE_Harrill_HTTr_Viability_DMEM_24hr: (Pilot) CCTE's 24-hour Cell Viability Assessment for the High-Throughput Transcriptomics (HTTr) Platform, in MCF-7 cells cultured in DMEM + 10% fetal bovine serum, Harrill Lab (AID 2283975; active = hit-call score of the fitted dose curve at least 0.9, where 1 is the maximum; inactive = score below 0.9)
Outline: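 MCF-7 cells in DMEM with 10% FBS exposed for 24 hours to an eight-point dilution series. Membrane integrity by propidium iodide exclusion with high content imaging; bidirectional fit against DMSO.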

[10] = CCTE_Harrill_HTTr_Viability_PRF_DMEM_6hr: (Pilot) CCTE's 6-hour Cell Viability Assessment for the High-Throughput Transcriptomics (HTTr) Platform, in MCF-7 cells cultured phenol red-free DMEM + 10% charcoal-stripped fetal bovine serum, Harrill Lab (AID 2283976; active = hit-call score of the fitted dose curve at least 0.9, where 1 is the maximum; inactive = score below 0.9)
Outline: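 MCF-7 cells in phenol red-free DMEM with 10% charcoal-stripped FBS exposed 6 hours to an eight-point dilution series. Propidium iodide exclusion imaged; curves fitted bidirectionally against DMSO.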

[11] = CCTE_Harrill_HTTr_Viability_PRF_DMEM_12hr: (Pilot) CCTE's 12-hour Cell Viability Assessment for the High-Throughput Transcriptomics (HTTr) Platform, in MCF-7 cells cultured in phenol red-free DMEM + 10% charcoal-stripped fetal bovine serum, Harrill Lab (AID 2283977; active = hit-call score of the fitted dose curve at least 0.9, where 1 is the maximum; inactive = score below 0.9)
Outline: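 MCF-7 cells in phenol red-free DMEM with 10% charcoal-stripped FBS exposed 12 hours to an eight-point dilution series. Viability assessed by high-content imaging of propidium iodide exclusion; bidirectional fit versus DMSO.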

[12] = CCTE_Harrill_HTTr_Viability_PRF_DMEM_24hr: (Pilot) CCTE's 24-hour Cell Viability Assessment for the High-Throughput Transcriptomics (HTTr) Platform, in MCF-7 cells cultured in phenol red-free DMEM + 10% charcoal-stripped fetal bovine serum, Harrill Lab (AID 2283980; active = hit-call score of the fitted dose curve at least 0.9, where 1 is the maximum; inactive = score below 0.9)
Outline: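 MCF-7 cells in phenol red-free DMEM with 10% charcoal-stripped FBS, eight-point dilution series, 24 h exposure. Membrane integrity by propidium iodide exclusion with high content imaging; bidirectional fit vs DMSO.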

[13] = CCTE_Harrill_HTTr_Apoptosis_DMEM_6hr: (Pilot) CCTE's 6-hour Apoptosis Assessment for the High-Throughput Transcriptomics (HTTr) Platform, in MCF-7 cells cultured in DMEM + 10% fetal bovine serum, Harrill Lab (AID 2283981; active = hit-call score of the fitted dose curve at least 0.9, where 1 is the maximum; inactive = score below 0.9)
Outline: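 Caspase-3/7 activation read by high content imaging with CellEvent Caspase 3/7 Green in MCF-7 cells (DMEM + 10% FBS), 6 h after dosing; eight-point dilution series. Bidirectional fitting relative to DMSO baseline.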

[14] = CCTE_Harrill_HTTr_Apoptosis_DMEM_12hr: (Pilot) CCTE's 12-hour Apoptosis Assessment for the High-Throughput Transcriptomics (HTTr) Platform, in MCF-7 cells cultured in DMEM + 10% fetal bovine serum, Harrill Lab (AID 2283982; active = hit-call score of the fitted dose curve at least 0.9, where 1 is the maximum; inactive = score below 0.9)
Outline: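 MCF-7 cells in DMEM + 10% FBS, exposed 12 h to an eight-point dilution series; caspase-3/7 activation imaged with CellEvent Green. Bidirectional fit versus DMSO.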

[15] = CCTE_Harrill_HTTr_Apoptosis_DMEM_24hr: (Pilot) CCTE's 24-hour Apoptosis Assessment for the High-Throughput Transcriptomics (HTTr) Platform, in MCF-7 cells cultured in DMEM + 10% fetal bovine serum, Harrill Lab (AID 2283983; active = hit-call score of the fitted dose curve at least 0.9, where 1 is the maximum; inactive = score below 0.9)
Outline: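 MCF-7 cells in DMEM + 10% FBS, eight-point dilution series, 24 h exposure. Caspase-3/7 activation imaged by high-content imaging with CellEvent Caspase 3/7 Green. Bidirectional curve fitting against DMSO baseline.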

[16] = CCTE_Harrill_HTTr_Apoptosis_PRF_DMEM_6hr: (Pilot) CCTE's 6-hour Apoptosis Assessment for the High-Throughput Transcriptomics (HTTr) Platform, in MCF-7 cells cultured phenol red-free DMEM + 10% charcoal-stripped fetal bovine serum, Harrill Lab (AID 2283984; active = hit-call score of the fitted dose curve at least 0.9, where 1 is the maximum; inactive = score below 0.9)
Outline: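 MCF-7 cells in phenol red-free DMEM + 10% charcoal-stripped FBS, eight-point dilution series, 6 h exposure. Caspase-3/7 activation imaged by high-content imaging with CellEvent Caspase 3/7 Green; bidirectional fit versus DMSO baseline.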

[17] = CCTE_Harrill_HTTr_Apoptosis_PRF_DMEM_12hr: (Pilot) CCTE's 12-hour Apoptosis Assessment for the High-Throughput Transcriptomics (HTTr) Platform, in MCF-7 cells cultured in phenol red-free DMEM + 10% charcoal-stripped fetal bovine serum, Harrill Lab (AID 2283985; active = hit-call score of the fitted dose curve at least 0.9, where 1 is the maximum; inactive = score below 0.9)
Outline: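 MCF-7 cells in phenol red-free DMEM with 10% charcoal-stripped FBS, eight-point dilution series, 12 h exposure. Caspase-3/7 activation imaged by high content imaging with CellEvent Green reagent; bidirectional fit vs DMSO.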

[18] = CCTE_Harrill_HTTr_Apoptosis_PRF_DMEM_24hr: (Pilot) CCTE's 24-hour Apoptosis Assessment for the High-Throughput Transcriptomics (HTTr) Platform, in MCF-7 cells cultured in phenol red-free DMEM + 10% charcoal-stripped fetal bovine serum, Harrill Lab (AID 2283986; active = hit-call score of the fitted dose curve at least 0.9, where 1 is the maximum; inactive = score below 0.9)
Outline: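 MCF-7 cells in phenol red-free DMEM with 10% charcoal-stripped FBS, exposed 24 h across an eight-point dilution series. Caspase-3/7 activation imaged with CellEvent Green by high content imaging; bidirectional fitting against DMSO.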

Measured: AC50

N#Cc1nn(-c2c(Cl)cc(C(F)(F)F)cc2Cl)c(N)c1S(=O)C(F)(F)F (stereo not given)
inactive: [1] | [2] | [3]
active: DIO1 (gene 1733) 50.6 µM

CCON=C(CC)C1=C(O)CC(c2c(C)cc(C)cc2C)CC1=O (stereo not given)
inactive: [1] | [3]

CCc1nn(C)c(C(=O)NCc2ccc(C(C)(C)C)cc2)c1Cl
active: [4] 4.69 µM | [6] 7.74 µM
inactive: THRB (gene 7068) | [5]

CCCCNC(=O)n1c(NC(=O)OC)nc2ccccc21
inactive: [4] | THRB (gene 7068) | [5] | [6] | [1] | [2]

CS/C(C)=N/OC(=O)N(C)SN(C)C(=O)O/N=C(\C)SC
active: [1] 21.7 µM | [2] 70.8 µM | [3] 13.8 µM

CCOC(=O)CC(SP(=S)(OC)OC)C(=O)OCC (stereo not given)
active: [1] 50 µM | [3] 69.2 µM

Cc1ccc(-c2c(Cl)nc(C#N)n2S(=O)(=O)N(C)C)cc1
active: DIO1 (gene 1733) 43.7 µM
inactive: [1] | [2] | [3]

O=C(Nc1ccccc1)Nc1ccnc(Cl)c1
inactive: [3]
active: [2] 84.5 µM

C=CC1(C)OC(=O)N(c2cc(Cl)cc(Cl)c2)C1=O (stereo not given)
not listed: DIO1 (gene 1733) | [1] | [2] | [3] | [4] | THRB (gene 7068) | [5] | [6]
inactive: all other assays above

CO/C=C(/C(=O)OC)c1ccccc1Oc1cc(Oc2ccccc2C#N)ncn1
active: [4] 38.1 µM
inactive: THRB (gene 7068) | [5] | [6] | [1] | [3]

CC(C)(C)c1ccc(CSc2cnn(C(C)(C)C)c(=O)c2Cl)cc1
inactive: [4] | [6]

CN(C)C(=S)SSC(=S)N(C)C
active: [9] 54.6 µM | [12] 46.7 µM | [15] 80.6 µM | [1] 12.6 µM | [3] 9.92 µM
not listed: DIO1 (gene 1733) | [5]
inactive: all other assays above

From PubChem BioAssay (EPA / NIEHS)
